Many of the other results were omitted from the sample, so hits are more common in it than they were.
Pf Dd2 inh – inhibitors of Plasmodium falciparum Dd2 growth; AID 1347417; 120,000 tested, 4.3% active; P. falciparum Dd2 growth, SYBR Green, 72 h; Potency, µM (titrated, usually from 28.9 µM), inactives show at the highest dose activity, negative = inhibition, actives largely listed as inhibitors; active = well fitted inhibition curve with a large enough effect;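 also: plate controls were DMSO vehicle for no effect and reference drug for full effect; nearly all actives have a fitted effect of over 65% in size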
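Infected erythrocytes (Dd2, 0.3% parasitemia, 2.5% hematocrit final) are added to compound in RPMI-1640/Albumax II medium, grown 72 h at 37C in low oxygen, then lysed with saponin/Triton-X containing SYBR Green and read by fluorescence.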
* = called active by the depositor; i = inactive; [ ] = another dose, or the depositor's remark. Potency is read from the fitted curve at half-maximal effect.

SMILES	Pf Dd2 inh
Cc1cc2c(c(=O)n(-c3ccc(F)cc3)c(=O)n2CC(=O)Nc2ccc(F)cc2)n1C	i
CCCN(CC1CCOC1)C(=O)c1ccc(F)cc1F (stereo unspecified)	-5%[5.79 µM]
O=C1CC(c2ccccc2)N(C(=O)C2CC2)CCCCCCN1 (stereo unspecified)	-9%
Cc1ccc(NC(=O)c2c(NC(=O)C(F)(F)F)sc3c2CCCCC3)cc1	4µM*
CCN(CC)CCCNC(=O)Cn1c(-c2cccs2)cc2cc(Cl)ccc21	11µM*
CC(=O)Nc1ccc(CN2CCC3(CC2)CC(c2cccnc2)=NO3)cc1	-8%
COc1cccc(C(=O)N2CCc3cc(OC)c(OC)cc3C2COc2ccc3c(C)cc(=O)oc3c2)c1 (stereo unspecified)	8.9µM*
CCc1ccc(CN2CCC(CNC(=O)c3occc3C)CC2)nc1	-22%
CC(C)Oc1ccc(CNC(=O)C2Cn3cccc3C(=O)N2)cc1 (stereo unspecified)	i
CCOC(=O)C[C@@H]1C[C@@H](C(C)C)[C@H](CNC(=O)c2ccc(C#N)cc2)C=C1C	i
CC1(c2noc(-c3ccccn3)n2)CCN(C(=O)CCC(=O)N2CC(=O)Nc3ccccc32)CC1	-17%
Cn1cc(S(=O)(=O)N2CCCCCC2)cc1C(=O)NCc1ccc(F)cc1	-5%
Cn1cnc(S(=O)(=O)N2CCC3(CC2)N(c2ccccc2)C(=O)CS3=O)c1 (stereo unspecified)	-11%
CC(C)C1=NOC2(CCN(Cc3cccc(C(N)=O)c3)CC2)C1	10%
Cc1ccc(C)c(N2CCN(C(=O)CCC(=O)Nc3ccc4nc(N5CCCCC5)cc(C)c4c3)CC2)c1	i
Fc1cccc(CN2CCC(Cc3nc(-c4ccccc4)n[nH]3)C2)c1 (stereo unspecified)	3.5µM*
Cc1ccc(CN2CCCCCNC(=O)[C@@H]3CCC[C@@H]32)s1	-17%
COC(=O)c1c(NC(=O)CCCOc2ccccc2C)sc2c1CCC(C)C2 (stereo unspecified)	23%
CC(C)Oc1cccc(-c2nnc(CCC(=O)N3CCC(Cc4ccccc4)CC3)c(=O)[nH]2)c1	i
CC(=O)c1cc(C(=O)N2CCC3(CC2)Nc2ccccc2NC3=O)[nH]n1	1%
CC(C)CNC(=O)C1c2ccccc2C(=O)N(C2CCCC2)C12CCCC2 (stereo unspecified)	-26%
CCCn1c2ccccc2c2cnn(CC(=O)N3CCC(C)CC3)c(=O)c21	i
CN1C(=O)[C@@H]2C[C@@H](O)CN2C2(CN(Cc3cccc(F)c3)C2)C1=O	3%[44.1 µM]
Cc1cc(Cl)cc(Cl)c1CNCC1(O)CCCNC1 (stereo unspecified)	7.9µM*
O=C(c1ccccc1)N1CCC(Cc2nc(-c3ccncc3)n[nH]2)CC1	1.3µM*
SMILES	Pf Dd2 inh
N#C/C(=C\c1c(Oc2ccc(Br)cc2)nc2ccccn2c1=O)c1nc2ccccc2s1	6%
O=C(Cn1ccn2nc(-c3ccccc3)c(CO)c2c1=O)NCCCc1ccccc1	-15%
CC(C)C[C@@H]1N[C@H](C(=O)N2CCN(C)CC2)Cc2cn(Cc3cccnc3)c3cccc1c23	-8%
CN1CCC(N(C)C(=O)CCC[C@@H]2[C@H]3CCCN4CCC[C@@H](CN2Cc2ccccc2)[C@@H]34)CC1	-12%
O=C(Nc1ccc2ncnc(N3CCCC3)c2c1)c1ccc(F)cc1Cl	i
CCN1c2cc(C(=O)NCc3ccccc3OC)ccc2C(=O)N2CCCCCC21 (stereo unspecified)	5µM*
CC(C)CN1C(=O)CCc2cc(NC(=O)c3c(F)cccc3F)ccc21	-21%
COc1ccc(C(=O)N2CC(c3nnc(C(C)C)o3)C3(CCOCC3)C2)cc1OC (stereo unspecified)	8%
COc1ccc(-c2cn3c(n2)sc2cc(C(=O)NCCCN4CCCCC4)ccc23)cc1	1.1µM*
CN1CCN([C@H]2CCN(C(=O)c3c(Cl)cnn3C)C[C@H]2CCC(=O)O)CC1	-2%
Cc1nc(N2CCCCC2)n(CC(=O)Nc2cccc(Br)c2)c(=O)c1C	i
COc1ccc(-c2cn3c(n2)CO[C@@H](CNS(C)(=O)=O)C3)cc1	i
O=C(NCc1ccc(F)cc1Cl)C1CCN(c2cnc3nccnc3c2)CC1	i
Fc1ccccc1N1CCN(c2ncc3c(n2)CCN(Cc2ccc(Br)s2)C3)CC1	-9%
COc1ccc(CNC(=O)c2cc3cc4ccc(C)cc4nc3o2)cc1	i
NCCC(=O)N1CCC(n2nccc2NC(=O)c2cccc(F)c2)CC1	-9%
O=C(c1ccc2c(c1)N(Cc1ccc(Cl)cc1)C(=O)c1ccccc1S2(=O)=O)N1CCC(Cc2ccccc2)CC1	-6%
CC(C)N[C@H]1C[C@@H](Cc2cc(COc3ccccc3)on2)C1(C)C	11µM*
